Measured values from PubChem BioAssay (NCATS).
Records with an inconclusive call do not appear. Calls of active or inactive are those of the source. Calls follow the shape of the dose curve; as a rule, active = well fitted cell-killing curve with a large enough effect; inconclusive = small, poorly fitted or top-dose-only effect, or effect the other way; inactive = flat fitted curve, though single readings scatter.

Test system: C33A
Assay: Primary qHTS to identify gynecologic anti-cancer compounds using libraries of approved drugs and bioactive compounds (AID 1345084); also: nearly all actives have a fitted effect of over 55% in size
Conditions: Gynecologic cancer cell panel viability, ATPlite luminescence, 48 h; series mostly up to 57.5 µM; activity change, negative = cytotoxicity: at the top concentration
In short: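 Luminescence from the ATPlite ATP-monitoring reagent indicates viable cell number; lower signal means cytotoxicity. Cells received compound 16 h after seeding and were exposed for 48 h across five concentrations.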
% is scaled to controls: 0 for no effect and ±100 for the full control effect.

SMILES	activity change, negative = cytotoxicity
C/C(=C\CCC1(C)C2CCC(C2)C1(C)O)C(=O)O (centres undefined)	-6.22% (inactive)
CC(=O)O[C@@H]1c2c3c(cc(O)c2C(=O)O[C@@H]1C)O[C@@]1(C)[C@@H](O)C[C@H]2C(C)(C)C(=O)C=C[C@]2(C)[C@@H]1C3	-5.97% [at 25.3 µM] (inactive)
COc1ccccc1Oc1ccc(N(Cc2cccnc2)S(=O)(=O)CC(F)(F)F)cc1	14.4% (inactive)
CC(C)C(NC(=O)c1ccc2ccccc2n1)C(=O)NC(CC(=O)O)C(=O)COc1c(F)cccc1F (centres undefined)	2.21% (inactive)
CC(C)=CCC[C@](C)(O)[C@H]1CC[C@]2(C)[C@@H]1[C@H](O)CC1[C@@]3(C)CC[C@H](O)C(C)(C)C3[C@@H](O[C@@H]3O[C@H](CO)[C@@H](O)[C@H](O)[C@H]3O[C@@H]3OC[C@@H](O)[C@H](O)[C@H]3O)C[C@]12C (some centres undefined)	11.2% [at 25.3 µM] (inactive)
C=CC[C@]12C[C@@H](OC)C(=O)C(OC)=C1O[C@@H](c1cc(OC)c3c(c1)OCO3)[C@@H]2C	3.65% [at 25.3 µM] (inactive)
CC(C)O[C@@H]1O[C@H](CO)[C@@H](O)[C@H](O)[C@H]1O	20.2% (inactive)
C[C@@H]1CN(Cc2ncccn2)C[C@H]1c1nc2c(cnn2C2CCOCC2)c(=O)[nH]1	7.3% (inactive)
CN[C@H](CC(C)C)C(=O)N[C@H]1C(=O)N[C@@H](CC(N)=O)C(=O)N[C@H]2C(=O)N[C@H]3C(=O)N[C@H](C(=O)N[C@H](C(=O)O)c4cc(O)cc(O)c4-c4cc3ccc4O)[C@H](O[C@H]3C[C@](C)(N)[C@@H](O)[C@H](C)O3)c3ccc(c(Cl)c3)Oc3cc2cc(c3O[C@@H]2O[C@H](CO)[C@@H](O)[C@H](O)[C@H]2O[C@H]2C[C@](C)(NCc3ccc(-c4ccc(Cl)cc4)cc3)[C@@H](O)[C@H](C)O2)Oc2ccc(cc2Cl)[C@H]1O	16.9% [at 25.3 µM] (inactive)
C=C1CC[C@H]2[C@@](C)(CCC(O)[C@@]2(C)CO)[C@@H]1CCC1=CCOC1=O (some centres undefined)	-2.32% [at 38.5 µM] (inactive)
CC1CCC2(C=O)C(CO)=CCCC2C1(C)CC(=O)O (centres undefined)	4.03% (inactive)
C=CC1(C)C=C2CCC3C(C)(C)C(O[C@@H]4O[C@@H](CO)[C@H](O)[C@H]4O)CCC3(C)C2CC1O[C@@H]1O[C@H](C)[C@H](O)[C@H](O)[C@H]1O (some centres undefined)	-1.54% [at 25.3 µM] (inactive)
C/C(=C\CC[C@@H](C)[C@H]1CC(O)[C@@]2(C)C3CC[C@H]4C(C)(C)[C@@H](OC5OCC(O)C(O)C5OC5OC(CO)C(O)C(O)C5O)CC[C@@]45C[C@@]35CC(O)[C@]12C)C(=O)O (some centres undefined)	2.38% [at 25.3 µM] (inactive)
CC(C)(C)NCCCNC(=O)c1cccc(Br)c1	6.5% (inactive)
CC(=O)OC1C[C@]2(C)C(O)CC(C)=C[C@H](OC(=O)c3ccc(O)cc3)C2[C@]1(O)C(C)C (some centres undefined)	7.28% [at 25.3 µM] (inactive)
C=C1CC[C@@H]2[C@](C)(CO[C@@H]3O[C@H](CO)[C@@H](O)[C@H](O)[C@H]3O)[C@H](O)CC[C@@]2(C)[C@@H]1C/C=C1/C(=O)OC[C@H]1O	1.01% [at 25.3 µM] (inactive)
COC(=O)/C=C/C12COC(C)(C)C1C(O)C(OC(C)=O)C1(C)C2CCC2(C)C(c3ccoc3)OC(=O)C3OC321 (centres undefined)	4.08% [at 25.3 µM] (inactive)
CC1CC(=O)C2=C(CCC3(O)C(O)c4c(O)cccc4C(=O)C23O)C1 (centres undefined)	-1.38% [at 38.5 µM] (inactive)
COC(=O)c1ccccc1O[C@@H]1O[C@H](CO)[C@@H](O)[C@H](O)[C@H]1O[C@@H]1O[C@@H](C)[C@H](O)[C@@H](O)[C@H]1O	7.56% [at 25.3 µM] (inactive)
CCc1ccc(Cc2ccc3c(c2)[C@]2(OC3)O[C@H](CO)[C@@H](O)[C@H](O)[C@H]2O)cc1	5.11% (inactive)

SMILES	activity change, negative = cytotoxicity
OC[C@H]1O[C@@H](Oc2ccccc2)[C@H](O)[C@@H](O)[C@@H]1O	9.81% (inactive)
COc1cc2c(cc1OC)CC(=O)N(CCCNC[C@H]1Cc3cc(OC)c(OC)cc31)CC2	9.53% (inactive)
COc1cc(O)c([C@@H](CC(=O)N2CC(C)CC(C)C2)c2ccc3c(c2)OCO3)c(OC)c1 (some centres undefined)	9.97% (inactive)
C=CC/C=C\C/C=C\CCCCCCCc1cccc(O)c1C(=O)O	4.4% [at 38.5 µM] (inactive)
Cc1ccc(-c2ccc3c(ccc4sc5c(c43)NC[C@@H](C)NC5=O)n2)cn1	-4.39% (inactive)
C[C@@H]1C(=O)OC[C@H]2C(C(=O)O)=C[C@@H]3CC(C)(C)C[C@]312	10.9% (inactive)
C[C@H]1CC(=O)Nc2cccc(-c3cnn(C(C)(C)C)c3)c2N1	1.6% (inactive)
COC(=O)C(C)C1CCC2(C)C(=O)C=CC(C)(O)C2C1O (centres undefined)	4.22% (inactive)
CC(=O)O[C@@H]1[C@@H](OC(=O)/C=C/c2ccccc2)[C@@H](OC(C)=O)[C@H](O[C@H]2[C@@H]3C=CO[C@@H](O[C@@H]4O[C@H](CO)[C@@H](O)[C@H](O)[C@H]4O)[C@@H]3[C@@]3(CO)O[C@@H]23)O[C@H]1C	3.48% [at 25.3 µM] (inactive)
COc1cccc(C(=O)N2CCN(C(=O)COc3cccc(C)c3)CC2)c1OC	-18.6% (inactive)
C=C[C@H]1C(O[C@@H]2O[C@H](CO)[C@@H](O)[C@H](O)[C@H]2O)OC=C2C(=O)N3CCc4c([nH]c5ccccc45)[C@H]3C[C@H]21 (some centres undefined)	-5.53% [at 25.3 µM] (inactive)
C/C=C(/COC(=O)/C(C)=C/C)C(=O)OC(CC)c1ccc(OC)c(OC)c1 (centres undefined)	7.06% [at 38.5 µM] (inactive)
C=C1[C@H](OC(C)=O)[C@H]2[C@@H](OC(C)=O)[C@](C)(OC(C)=O)C[C@]2(OC(C)=O)C(=O)[C@H](C)/C=C/C(C)(C)C(=O)[C@H](OC(=O)C(C)C)[C@H]1OC(C)=O	6.15% [at 25.3 µM] (inactive)
C=CC(C)(C)C12C=C(OC)C(=O)N3C(C(C)C)C(=O)NC31N(OC)c1ccccc12 (centres undefined)	4.49% [at 25.3 µM] (inactive)
C/C1=C\CC[C@]2(C)O[C@@H]2[C@H](O)[C@H](C(C)C)[C@H](OC(=O)/C=C/c2ccccc2)C1	6.05% [at 38.5 µM] (inactive)
c1ccc(N2CCN(CCc3nn[nH]n3)CC2)cc1	10.6% (inactive)
C=C1CC2C(C)(CCC(=O)O)C(C(C)(C)O)CCC2(C)C2C(=O)OC(C)(C(=O)OC)C(=O)C12C (centres undefined)	4.62% [at 25.3 µM] (inactive)
CC(C)=CCCC1(C)C=Cc2c(c(C)cc3c2[nH]c2ccccc23)O1 (centres undefined)	0.587% [at 38.5 µM] (inactive)
CC1(C)CC[C@]2(C(=O)O[C@@H]3O[C@H](CO[C@@H]4O[C@H](CO)[C@@H](O)[C@H](O)[C@H]4O[C@@H]4O[C@H](CO)[C@H](O)[C@H](O)[C@H]4O)[C@@H](O)[C@H](O[C@@H]4O[C@H](CO)[C@@H](O)[C@H](O)[C@H]4O)[C@H]3O)CC[C@]3(C)C(=CCC4[C@@]5(C)CC[C@H](O[C@@H]6OC[C@@H](O)[C@H](O)[C@H]6O)[C@@](C)(C(=O)O)C5CC[C@]43C)[C@@H]2C1 (some centres undefined)	-13.6% [at 6.55 µM] (inactive)
